In PubChem BioAssay (NCI):
About 83,000 compounds went through this panel and 20% of them were active in at least one assay; those are over-represented in the sample as a whole.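 Testing used 96-well plates and a 48-hour single-concentration exposure. Example: -40 means 40% of the starting cells died.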 Active and inactive are the calls of the source. The calls were made as follows: active = growth percent below 10; inactive = the rest.

The molecules below were run on M14 melanoma (assay: NCI-60 one-dose screen, 48 h (100 = growth as untreated, 0 = no growth, -100 = all killed)). Details: 10 µM unless noted.

Question: How did the growth turn out when `COc1cc(C(=O)n2nc(N3CCN(C)CC3)c3cc(N)ccc32)cc(OC)c1OC` was run?
Answer: Its growth is 2.63% (active).

Question: Which growth does the source give for `O=C1N[C@@H]2NC(=[N+]3CCOCC3)N[C@@H]2N1` here?
Answer: The growth was 102% (inactive).

Question: For `N#Cc1c(N)nnn1Cc1cc(=O)oc2c1ccc1ccccc12`, which growth is on record?
Answer: Its growth is 101% (inactive).

Question: How did the growth turn out when `COc1cc(OC)cc(C2=C3CC[C@@H]4[C@H](CC[C@]5(C)C(=O)CC[C@@H]45)C3=CC3C(O)c4cccnc4N4C(=O)COC234)c1` (some centres not stated) was run?
Answer: The growth was 104% (inactive).

Question: `C=C(C)[C@@H]1CC[C@]2(C(=O)N3CCN(C)CC3)CC[C@]3(C)[C@H](CC[C@@H]4[C@@]5(C)CC(=C/c6ccncc6)/C(=N/O)C(C)(C)[C@@H]5CC[C@]43C)[C@@H]12` was tested. Which growth did it give?
Answer: The growth was 94.5% (inactive).

Question: Which growth does the source give for `CN1CCN(Cc2ccc3c(NNC(=O)c4ccccc4)nc4cc(F)ccc4n23)CC1` here?
Answer: Its growth is 3.61% (active).

Question: `CCOC(=O)c1c2c(n3ccc(C)cc13)C(=O)c1ccccc1C2=O` was tested. Which growth did it give?
Answer: The growth was 84.6% (inactive).

Question: `CCCC(=O)NC(c1ccc2c(c1)OCO2)c1ccc2cccnc2c1O` (configuration not stated) was tested. Which growth did it give?
Answer: The growth was 4.9% (active).

Question: For `Cc1nc2sc(C(=O)Nc3ccccc3)c(N)c2cc1C(=O)c1ccccc1`, which growth is on record?
Answer: Its growth is 39.8% (inactive).

Question: Which growth does the source give for `COC(=O)c1ccc2c(c1)C(=O)c1c-2n(CCCN)c(=O)c2cc([N+](=O)[O-])ccc12` here?
Answer: The growth was -100% (active).

Question: How did the growth turn out when `CO[C@]12C=C/C(=C(/C(=O)OCc3cccnc3)C(=O)CCCCCCCC[C@@]3(OC)C=C/C(=C(/C(=O)OCc4cccnc4)C(=O)CCCCCCCC1)O3)O2` was run?
Answer: Its growth is 3.57% (active).

Question: `Brc1c2c(c(Br)c3ccccc13)CCCC2` was tested. Which growth did it give?
Answer: Its growth is 99.1% (inactive).
